The full list was thinned out, with hits kept by preference.
IDE exosite FP = insulin-degrading enzyme (human) exo-site inhibition. P14735. 17,000 tested, 6.3% active. purified IDE, FL-6b probe fluorescence polarization; active compounds read low. z-score at 20 µM;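 active = z-score of -3 or lower, meaning strong loss of probe binding signal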;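 also: His-tagged human IDE residues 42-1019 made in E. coli with 30 nM FL-6b probe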
An asterisk follows results filed as active.

SMILES	IDE exosite FP
COC(=O)c1ccc(CN2CC(=O)N3[C@@H](CO)[C@@H](c4ccc(-c5cccnc5)cc4)[C@@H]3C2)cc1	0.48
CCS(=O)(=O)N1CC(=O)N2[C@@H](CO)[C@H](c3ccc(C#CCC4CCCC4)cc3)[C@@H]2C1	0.46
CC(C)C#Cc1ccc([C@@H]2[C@H](CO)N3CCCCN(S(=O)(=O)Cc4ccccc4)C[C@@H]23)cc1	3
COc1ccc2c3c([nH]c2c1)[C@H](CO)N(Cc1ccc(Cl)cc1)CC31CN(S(C)(=O)=O)C1	-0.77
COCC(=O)N1[C@H](C#N)[C@@H](c2ccccc2C2=CCCCC2)[C@@H]1CO	4.7
CCCC#Cc1ccc([C@@H]2[C@@H](CO)N3CCCCN(Cc4cccnc4)C[C@@H]23)cc1	3.1
CCCC#Cc1ccc([C@@H]2[C@H](CO)N3CCCCN(S(C)(=O)=O)C[C@@H]23)cc1	-1.6
CC(C)C(=O)Nc1ccc2c(c1)C(=O)N(C)[C@H]1CC[C@H](CC(=O)Nc3ccc(Cl)cc3)O[C@@H]1CO2	1.1
O=C(Nc1ccccc1F)N1CCCCN2[C@H](C1)[C@H](c1ccc(C#Cc3cccnc3)cc1)[C@@H]2CO	2
O=C(CC1CC1)N1CC2(C1)[C@H](c1ccccc1)[C@@H](CO)N2Cc1ccccn1	1.4
COc1ccc2c3c(n(C)c2c1)[C@@H](CO)N(C)CC31CCN(C(=O)NC(C)C)CC1	0.36
CCC(=O)N1CC(=O)N2[C@H](C1)[C@H](c1ccc(C#Cc3cccnc3)cc1)[C@@H]2CO	-3*
COc1ccc(-c2ccc([C@H]3[C@H]4CN(C(=O)Cc5ccccn5)CC(=O)N4[C@H]3CO)cc2)cc1	-0.84
O=C(C1CCC1)N1CC2(C1)[C@@H](c1ccccc1)[C@@H](CO)N2Cc1nccs1	1.3
COCC#Cc1ccc([C@H]2[C@H]3CN(C(=O)C4CCOCC4)CC(=O)N3[C@H]2CO)cc1	0.44
CO[C@@H]1CN(C)C(=O)c2ccc(NS(=O)(=O)CC(F)(F)F)cc2OC[C@@H](C)N(Cc2nccs2)C[C@H]1C	-0.55
Cc1cccc(-c2ccc([C@H]3[C@H]4CN(Cc5cncnc5)CCCCN4[C@H]3CO)cc2)c1	-6*
O=C(c1ccccc1)N1CC(=O)N2[C@H](C1)[C@@H](c1ccc(C3=CCCC3)cc1)[C@@H]2CO	2.3
COc1ccc(C#Cc2ccc([C@H]3[C@H](CO)N4C(=O)CN(C(=O)NC(C)C)C[C@@H]34)cc2)cc1	-1.2
C/C=C/c1ccc([C@H]2[C@@H](CNC(C)=O)N(Cc3ccccn3)[C@H]2CO)cc1	0.21
COc1cccc(-c2ccc([C@H]3[C@H](CO)N4CCCCN(CC5CC5)C[C@@H]34)cc2)c1	-0.72
CO[C@@H](CN(C)C(=O)c1cnccn1)[C@H](C)CN([C@H](C)CO)S(=O)(=O)c1ccccc1	-0.079
COc1ccccc1-c1ccc([C@H]2[C@@H](CO)N3CCCCN(C(=O)NC4CCCC4)C[C@@H]23)cc1	-9.3*
O=C(Cc1ccccn1)N1CC(=O)N2[C@H](CO)[C@H](c3ccc(C#CC4CC4)cc3)[C@@H]2C1	3.4
CS(=O)(=O)N1CCCCN2[C@H](CO)[C@@H](c3ccc(C#Cc4ccccn4)cc3)[C@@H]2C1	-1.6
SMILES	IDE exosite FP
CC(=O)N1[C@@H]2CN(C(=O)c3ccc(F)cc3)c3ccccc3[C@@H]2[C@@H]1CO	2.3
O=C(C1CC1)N1CC(=O)N2[C@H](CO)[C@H](c3ccc(C#Cc4cccc(F)c4)cc3)[C@@H]2C1	-4.2*
CCCNC(=O)N1CC(=O)N2[C@H](CO)[C@@H](c3ccc(-c4ccc(C)cc4)cc3)[C@H]2C1	-3.1*
COc1ccccc1-c1ccccc1[C@H]1[C@@H](CO)N(C(=O)CN(C)C)[C@H]1C#N	0.75
COCC#Cc1ccc([C@@H]2[C@H]3CN(C(=O)CN4CCOCC4)CC(=O)N3[C@H]2CO)cc1	-0.13
COc1ccc(-c2ccc([C@@H]3[C@@H](CO)N4C(=O)CN(C(=O)C5CCOCC5)C[C@H]34)cc2)cc1	1.6
O=C(Nc1ccccc1F)N1CCCCN2[C@H](CO)[C@@H](c3ccc(C#Cc4ccccc4)cc3)[C@H]2C1	-4.1*
N#C[C@@H]1[C@@H](c2ccccc2)[C@H](CO)N1C(=O)Cc1ccccc1	0.94
O=C(C1CCOCC1)N1CC(=O)N2[C@H](C1)[C@@H](c1ccc(Br)cc1)[C@@H]2CO	1.9
O=C(NCC1CCCCC1)[C@H]1[C@H](CO)[C@H]2Cn3c(ccc(-c4ccc(F)cc4)c3=O)[C@@H]1N2	2.5
C[C@@H]1CCCCO[C@H](CN(C)C(=O)Nc2ccc3c(c2)OCO3)[C@@H](C)CN([C@@H](C)CO)C(=O)c2cc(NS(=O)(=O)c3ccc(F)cc3)ccc2O1	1.8
O=C(Nc1ccccc1F)N1CCCCN2[C@H](CO)[C@H](c3ccc(-c4cccnc4)cc3)[C@H]2C1	-0.4

Screens as filed in PubChem BioAssay.
